53 compounds from ChEMBL document CHEMBL4888484, “Replenishing the malaria drug discovery pipeline: Screening and hit evaluation of the MMV Hit Generation Library 1 (HGL1) against asexual blood stage Plasmodium falciparum ,using a nano luciferase reporter read-out” (2022) can be followed below.

The whole screen tested about 150,000 compounds, of which about 540 (0.36%) showed an effect of 50% or more. This excerpt belongs to a sample that is enriched for strong results.

The test relates to Plasmodium falciparum. Kind of test: Primary screen in NF54 nanoGlo assay, in single point, at 2uM, 72h; a lower Z score goes with more inhibition. The class given is functional, Erythrocyte. The note with it: timepoint 72 hour.
As to `Cc1cc(NCc2csc(N(C)C)n2)nc(Nc2cccc(O)c2)n1`, the % Inhibition (in general, the change of the read-out against control, counted positive when it falls) is given as -3% and the Z score was 0.61.

For `COc1ccc(C(CO)CNC2[C@@H]3CCC[C@@H]3C2(C)C)cc1` (stereo partly specified), the “% Inhibition” value is on record as 0% and the Z score worked out at -0.02.

Consider `Cc1cc(C)nc(-n2nc(C)c(CCc3ccccc3)c2O)n1`, for which the “% Inhibition” value was 32% and the Z score worked out at -3.67.

In the case of `O=C(O)c1cc(NS(=O)(=O)c2cc(F)ccc2F)ccc1N1CCCCCC1`, the “% Inhibition” value is on record as -4% and the Z score was found to be 0.67.

On to `Cc1ccc(CCC(=O)NC(c2ccccc2)C(C)C(=O)O)o1` (stereo unspecified), for which the “% Inhibition” value is on record as 5% and the Z score is reported as -0.67.

Regarding `CCN1CCN([C@H]2CCN(c3cc(Cl)ccc3C#N)C2)CC1`, the “% Inhibition” value turned out to be -9% and the Z score is reported as 1.34.

For `CCN1CCN([C@H]2CCN(c3ccnc4c(F)cc(Cl)cc34)C2)CC1`, the “% Inhibition” value is listed as 11% and the Z score is on record as -1.82.

Regarding `CCN(C)C1(CNC(=O)c2ccc(-c3cnccn3)cc2)CCCC1`, the “% Inhibition” value is listed as -14% and the Z score worked out at 2.04.

In the case of `COc1ccc(-c2cc(C(=O)N[C@H]3CCN(c4ccc(=O)[nH]n4)C3)c(C)n2C)cc1`, the “% Inhibition” value was found to be 82% and the Z score is recorded as -5.36.

`Nc1c2c(-c3ccc(F)cc3)nc(NCCN3CCCCC3)nc2nn1-c1ccc(Cl)cc1`: the “% Inhibition” value is recorded as -19% and the Z score came to 1.69.

As for `CN1CCC(n2ncc3[nH]c(-c4ccc(C(F)(F)F)cc4)nc32)CC1`, the “% Inhibition” value is 97% and the Z score is reported as -17.43.

Regarding `Cc1ccc(NS(=O)(=O)c2cc(-c3nc(C)c(C)s3)sc2C)c(C)c1`, the “% Inhibition” value is given as -5% and the Z score is reported as 0.62.

For `O=S(=O)(Nc1cccc2cccnc12)c1cccs1`, the “% Inhibition” value came out at 55% and the Z score was -5.93.

Consider `Cc1nn(-c2nc3ccccc3s2)c(O)c1C(c1ccc(Cl)c(Cl)c1)c1c(C)nn(-c2nc3ccccc3s2)c1O`, for which the “% Inhibition” value was -10% and the Z score came out at 0.88.

`CCN(CC)CCN(CC)C(=O)c1cccc(-c2ccc(C)nc2N)c1`: the “% Inhibition” value is reported as -7% and the Z score is listed as 0.71.

For `CN1CC[C@H](CN(C)Cc2ccc3cc(O)ccc3c2)C1`, the “% Inhibition” value was determined as 56% and the Z score is -7.71.

On to `CCc1cc(NC(=O)C2CN(C(=O)C3CCCCC3)C2)n(C)n1`, for which the “% Inhibition” value is -13% and the Z score is on record as 2.45.

Turning to `Cc1cnccc1NCCNCc1nc(C(C)C)cs1`, the “% Inhibition” value is on record as 6% and the Z score is given as -0.58.

Consider `Cc1cc(C(=O)N2CCC[C@H](C(=O)c3ccc4c5c(cccc35)CC4)C2)nc(N)n1`, for which the “% Inhibition” value was -4% and the Z score came to 0.45.

Turning to `CCc1ncnc(N2CC[C@H](Cc3nnn[nH]3)C2)c1F`, the “% Inhibition” value is -13% and the Z score is recorded as 1.77.

As for `Cc1cc(=O)[nH]c(-n2nc(C3CC3)cc2NC(=O)c2ccc(C(C)(C)C)cc2)n1`, the “% Inhibition” value was determined as 57% and the Z score is -4.8.

Consider `CCn1cc(-c2cc(O)cc(CC[C@H]3CCCCN3)c2)c(C)n1`, for which the “% Inhibition” value amounted to 3% and the Z score is -0.45.

For `CC(C)(C)OC(=O)C1C[C@@H](N)[C@@H](n2cc(C(C)(C)C)nn2)C1` (stereo partly specified), the “% Inhibition” value was -7% and the Z score was determined as 1.24.

On to `Cc1c([C@@H](NCC(=O)N2CCC(C(N)=O)CC2)C(C)C)oc2ccccc12`, for which the “% Inhibition” value is listed as -13% and the Z score is 1.5.

On to `c1cc(N2CC[C@]3(CCOC3)C2)c2sccc2n1`, for which the “% Inhibition” value was -10% and the Z score is given as 1.52.

As for `N[C@H](C(=O)Nc1cncc(Br)c1O)C1CCOCC1`, the “% Inhibition” value is 10% and the Z score amounted to -1.45.

`Cc1ccc(-c2nc(CC(=O)N3CCC(C(C)(C)C)C(O)C3)cs2)o1` (stereo unspecified): the “% Inhibition” value is listed as -3% and the Z score was 0.35.

Turning to `COc1ccc(-c2cc3nc(C)cc(N4CCN(C/C=C/c5ccccc5)CC4)n3n2)cc1OC`, the “% Inhibition” value was determined as 51% and the Z score was -9.31.

On to `CCN(C)C1(CNC(=O)c2cccc(-c3ncc(F)c(NC)n3)c2)CCCC1`, for which the “% Inhibition” value is on record as 3% and the Z score came to -0.53.

Turning to `COc1ccc(CN(Cc2ccco2)C(=O)c2cccc(F)c2)cc1OS(=O)(=O)c1ccc(F)cc1`, the “% Inhibition” value is -33% and the Z score turned out to be 2.87.

On to `O=C1N[C@H]2CC[C@@H]1CN(C(=O)c1cccc(-c3ccc4nccc(O)c4c3)c1)C2`, for which the “% Inhibition” value was -3% and the Z score is 0.64.

Turning to `Cc1n[nH]c2c1CN(Cc1[nH]cc(C)c(=O)c1C)CC2`, the “% Inhibition” value is given as -8% and the Z score is reported as 1.

Regarding `O=C(COC[C@H]1CCCCO1)NC(C1CC1)C1CC1`, the “% Inhibition” value was -8% and the Z score stood at 1.05.

For the compound `C[C@@H]1CC[C@H](CO)N1C(=O)Cc1cccc(C(F)(F)F)n1`, the “% Inhibition” value is recorded as 3% and the Z score is -0.37.

As to `COC(C(=O)N1C[C@H](C(=O)O)[C@@H](c2ccc(Br)cc2)C1)C1CC1` (stereo partly specified), the “% Inhibition” value amounted to -1% and the Z score is given as 0.13.

On to `CCC(CC)C(=O)Nc1cc(C2CC2)nn1-c1nc(-c2ccccc2)cc(=O)[nH]1`, for which the “% Inhibition” value worked out at 69% and the Z score is on record as -9.47.

On to `CC1CC(C)CN(C(=O)c2ccc3c(=O)n4c(nc3c2)CCCC4)C1` (stereo unspecified), for which the “% Inhibition” value is recorded as -3% and the Z score came out at 0.52.

On to `CC1=NO[C@H](C(=O)NCC2(Cn3ccnc3C)CC2)C1`, for which the “% Inhibition” value is reported as -4% and the Z score came out at 0.75.

With `FC(F)Oc1ccc(-c2c[n+](-c3cccc(C(F)(F)F)c3)c3n2CCCCC3)cc1`, the “% Inhibition” value is listed as 39% and the Z score was determined as -3.9.

Turning to `O=C(Nc1cccnc1O)c1nc(C2CC2)n(-c2ccccc2)n1`, the “% Inhibition” value worked out at 33% and the Z score was -3.76.

Take `O=C1N[C@H]2C[C@@H](C(=O)NC[C@H]3O[C@H](CCOc4cc(-c5ccccc5)ccc41)CC[C@@H]3O)N(Cc1ccc(Cl)c(F)c1)C2`: the “% Inhibition” value was 37% and the Z score is listed as -4.16.

`CN(C)C1(CNc2ncc(F)cn2)CCCC1`: the “% Inhibition” value is given as -3% and the Z score was found to be 0.48.

`CCc1noc(Cc2c(C)nn(-c3ccccc3)c2C)n1`: the “% Inhibition” value is -5% and the Z score worked out at 0.89.

Turning to `Oc1cc(-c2ccc(F)cc2)nn1-c1nc2ccccc2[nH]1`, the “% Inhibition” value is reported as 36% and the Z score was determined as -4.09.

For `O=C(Nc1cccnc1)c1cccc(Oc2cccc(C(F)(F)F)c2)c1`, the “% Inhibition” value was -13% and the Z score is listed as 1.85.

Consider `CC(C)COC(=O)c1nc2ccccc2nc1Nc1ccc2c(c1)OCCO2`, for which the “% Inhibition” value turned out to be 8% and the Z score is recorded as -0.98.

For the compound `C[C@H](NC(=O)c1cc(C(F)(F)F)n[nH]1)c1n[nH]c(N)n1`, the “% Inhibition” value is -2% and the Z score is 0.47.

`CC(C)n1cc(C(=O)N(CCOc2ccc(Cl)cc2)Cc2ccco2)cn1`: the “% Inhibition” value was found to be -9% and the Z score is 1.28.

As to `CN(C)Cc1ccc(NC(=O)c2cc(F)cc3c(=O)c4cc(F)ccc4[nH]c23)cc1`, the “% Inhibition” value is listed as 77% and the Z score is -11.59.

On to `CN(C)C1(CC2CC2)CCN(Cc2cccc(C#N)c2)CC1`, for which the “% Inhibition” value is recorded as -3% and the Z score turned out to be 0.54.

For the compound `O=C(Nc1[nH]c(=O)ncc1F)c1cc(F)c(F)cc1Br`, the “% Inhibition” value is reported as 91% and the Z score was -7.85.

In the case of `COc1ccc2cc3n(c2c1)C[C@@](C)(C(=O)NC1CCCCCC1)N(CCN1CCCCCC1)C3=O`, the “% Inhibition” value was 2% and the Z score came to -0.31.

`COCCCCC(=O)N1CCC[C@H](N)[C@@H]1c1ccccc1OC`: the “% Inhibition” value is given as 4% and the Z score came to -0.43.
